Results on 4 compounds are retold here after PubChem BioAssay (NCI).

The panel holds about 83,000 compounds, 20% with a hit somewhere; the sample as a whole holds those more often.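 Activity criterion: percent growth below 10, measured after cells in 96-well plates were exposed to a single compound concentration for 48 hours.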 A number with no mark means an inactive call.

In the assay the test system is MDA-MB-468 breast. The experiment in a line: NCI-60 one-dose screen, 48 h (100 = growth as untreated, 0 = no growth, -100 = all killed). The conditions noted are these: 10 µM unless noted.
Regarding `CCOC(=O)c1cc(-c2cccnc2)nc2c(Cl)cc(Cl)cc12`, the growth was 117%.

Consider `CC1=C2[C@@H](CC1)[C@]1(C)O[C@@](C(C)C)(C[C@H]1OC(=O)CO)[C@H]2OC(=O)C1CC1c1ccccc1` (some centres undefined), for which the growth is 93.3%.

On to `NC(=O)Cc1nc(O)cc(=O)[nH]1`, for which the growth is 111%.

Turning to `C/C(=C(\c1ccc(OCCN2CCCCCC2)cc1)c1ccc(OC(=O)c2ccccc2)cc1)c1ccc(Cl)cc1`, the growth is 45.5%.
